According to the supplement of paper PMC3334620:
The full ranking holds about 33,000 sequences; the median of “E-score (-0.5 to 0.5)” is about -0.054, and the highest 2% start at about 0.39. The sample holds the highest values, similar sequences and a random draw of the others, so the mix is not that of the screen.

molecular target: Ylr278c (UniProt Q05854); experiment: PBM E-score (8-mer binding enrichment) (E-score (-0.5 to 0.5)); higher = stronger / more preferred TF binding; settings: protein concentration: 200 nM; construct: GST-DNA-binding domain
Description: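 Universal 'all 10-mer' protein binding microarrays (Agilent AMADID 015681) probed with GST-tagged S. cerevisiae TFs (full-length or DBD) made by in vitro transcription/translation (PURExpress), about 100-200 nM. Bound TF was detected with fluorescent anti-GST. Each ungapped 8-mer (which stands for itself and its reverse complement) is scored by the PBM enrichment score (E-score), a modified Wilcoxon-Mann-Whitney statistic from -0.5 to +0.5, computed with the Universal PBM Analysis Suite. Scale: above 0.35 generally sequence-specific binding.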

UniProt Q05854, sequence (Q05854 whole entry, the tested form may be a part): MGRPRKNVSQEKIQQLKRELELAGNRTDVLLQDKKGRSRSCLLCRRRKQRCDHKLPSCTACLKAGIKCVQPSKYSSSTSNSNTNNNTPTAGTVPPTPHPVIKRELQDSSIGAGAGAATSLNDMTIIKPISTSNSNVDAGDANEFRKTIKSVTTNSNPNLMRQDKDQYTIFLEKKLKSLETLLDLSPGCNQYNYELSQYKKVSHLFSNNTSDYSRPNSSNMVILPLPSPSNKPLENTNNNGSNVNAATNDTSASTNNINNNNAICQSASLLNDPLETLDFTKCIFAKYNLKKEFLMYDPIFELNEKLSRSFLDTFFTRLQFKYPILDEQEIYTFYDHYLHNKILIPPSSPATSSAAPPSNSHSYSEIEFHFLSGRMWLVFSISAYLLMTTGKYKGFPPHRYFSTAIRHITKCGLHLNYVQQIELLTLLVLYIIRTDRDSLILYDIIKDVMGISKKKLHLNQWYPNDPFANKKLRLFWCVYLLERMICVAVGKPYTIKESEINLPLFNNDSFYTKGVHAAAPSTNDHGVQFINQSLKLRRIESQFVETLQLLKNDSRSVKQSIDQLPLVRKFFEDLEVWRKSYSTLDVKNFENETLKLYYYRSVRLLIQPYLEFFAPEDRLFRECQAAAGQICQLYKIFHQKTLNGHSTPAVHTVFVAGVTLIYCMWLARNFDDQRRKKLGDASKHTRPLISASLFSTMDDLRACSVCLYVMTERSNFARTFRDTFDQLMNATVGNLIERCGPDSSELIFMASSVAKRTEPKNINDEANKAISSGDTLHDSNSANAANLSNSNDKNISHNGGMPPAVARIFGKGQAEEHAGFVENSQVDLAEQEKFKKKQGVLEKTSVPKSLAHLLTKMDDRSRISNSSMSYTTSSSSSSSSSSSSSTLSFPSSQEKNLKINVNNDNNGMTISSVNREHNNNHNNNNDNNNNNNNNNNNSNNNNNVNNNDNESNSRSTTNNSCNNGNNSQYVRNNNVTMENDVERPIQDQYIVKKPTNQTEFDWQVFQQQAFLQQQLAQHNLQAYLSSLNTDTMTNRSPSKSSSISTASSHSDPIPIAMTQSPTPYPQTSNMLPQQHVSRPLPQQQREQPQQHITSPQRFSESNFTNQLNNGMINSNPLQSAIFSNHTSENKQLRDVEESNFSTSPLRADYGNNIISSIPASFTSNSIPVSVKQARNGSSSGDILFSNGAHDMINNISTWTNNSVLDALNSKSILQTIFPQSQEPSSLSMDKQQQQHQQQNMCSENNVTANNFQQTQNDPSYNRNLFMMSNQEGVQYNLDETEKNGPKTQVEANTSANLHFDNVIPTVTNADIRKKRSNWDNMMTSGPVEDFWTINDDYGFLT

Q: For AGGAGAAC, which “PBM E-score” value is on record?
A: The value was -0.00067.

Q: For CGCCGTAG, which “PBM E-score” value is on record?
A: Its value is 0.193.

Q: With AATGCGGT as the sequence, how does the “PBM E-score” value read?
A: The value was 0.116.

Q: Which “PBM E-score” value does the source give for ATGCCCCA here?
A: The value was -0.0328.

Q: For ATCCGCCC, which “PBM E-score” value is on record?
A: The value was 0.291.

Q: With GAGGAGAC as the sequence, how does the “PBM E-score” value read?
A: The value was -0.0694.

Q: How did the “PBM E-score” value turn out when AAGGCATT was run?
A: The value was -0.246.

Q: With CGAAAGAC as the sequence, how does the “PBM E-score” value read?
A: Its value is 0.133.

Q: For CAGTATGG, which “PBM E-score” value is on record?
A: Its value is -0.195.

Q: Which “PBM E-score” value does the source give for AGCTCCTA here?
A: Its value is -0.0358.

Q: CCCGGCAA was tested. Which “PBM E-score” value did it give?
A: Its value is 0.303.

Q: How did the “PBM E-score” value turn out when CGCTTCTC was run?
A: Its value is 0.168.

Q: AGGCGTAT was tested. Which “PBM E-score” value did it give?
A: The value was -0.308.

Q: AACTTAGG was tested. Which “PBM E-score” value did it give?
A: Its value is -0.156.

Q: With ATTGGCCC as the sequence, how does the “PBM E-score” value read?
A: The value was -0.211.

Q: How did the “PBM E-score” value turn out when ACTCCAGC was run?
A: The value was -0.122.

Q: ACGCCGTA was tested. Which “PBM E-score” value did it give?
A: The value was 0.0546.

Q: With ACCGCGAC as the sequence, how does the “PBM E-score” value read?
A: Its value is 0.0815.

Q: For GTCGGAGA, which “PBM E-score” value is on record?
A: The value was 0.444.

Q: GACCGGTC was tested. Which “PBM E-score” value did it give?
A: Its value is 0.397.

Q: How did the “PBM E-score” value turn out when CTGGCGGC was run?
A: The value was 0.207.

Q: Which “PBM E-score” value does the source give for GTCTCCAA here?
A: Its value is -0.111.

Q: For AGCTAGAC, which “PBM E-score” value is on record?
A: Its value is -0.174.

Q: CCGGGAAA was tested. Which “PBM E-score” value did it give?
A: The value was 0.354.

Q: For GGTGCTAC, which “PBM E-score” value is on record?
A: The value was -0.0466.

Q: Which “PBM E-score” value does the source give for CCATCGCC here?
A: The value was 0.075.

Q: For CGAATCCA, which “PBM E-score” value is on record?
A: Its value is -0.0549.

Q: With GGGAGCCA as the sequence, how does the “PBM E-score” value read?
A: Its value is -0.264.

Q: AAACAGCA was tested. Which “PBM E-score” value did it give?
A: The value was 0.0669.

Q: Which “PBM E-score” value does the source give for CCACGGAC here?
A: The value was 0.272.

Q: Which “PBM E-score” value does the source give for ACTAACGC here?
A: Its value is 0.0051.

Q: Which “PBM E-score” value does the source give for CATTCTCC here?
A: Its value is 0.191.

Q: Which “PBM E-score” value does the source give for CGGAAGTC here?
A: The value was 0.396.

Q: How did the “PBM E-score” value turn out when GGGCCGAA was run?
A: The value was 0.198.

Q: Which “PBM E-score” value does the source give for CTCGATGA here?
A: The value was -0.12.

Q: For CAATCGGC, which “PBM E-score” value is on record?
A: Its value is 0.129.

Q: For CAGTCGAA, which “PBM E-score” value is on record?
A: The value was -0.212.

Q: How did the “PBM E-score” value turn out when ACCGGACT was run?
A: Its value is 0.443.

Q: For ATCGCCAT, which “PBM E-score” value is on record?
A: The value was -0.0309.

Q: With AGGAGCAG as the sequence, how does the “PBM E-score” value read?
A: Its value is -0.00465.

Q: How did the “PBM E-score” value turn out when ATCCGAAC was run?
A: The value was 0.344.

Q: Which “PBM E-score” value does the source give for TCCCGGGA here?
A: The value was 0.398.

Q: With AGTTGCCG as the sequence, how does the “PBM E-score” value read?
A: The value was 0.171.

Q: For ATTTTAAA, which “PBM E-score” value is on record?
A: The value was 0.0686.

Q: TACTCCTA was tested. Which “PBM E-score” value did it give?
A: The value was -0.187.

Q: For AGGAGGAC, which “PBM E-score” value is on record?
A: The value was -0.294.

Q: With ACACACTA as the sequence, how does the “PBM E-score” value read?
A: Its value is -0.13.

Q: With GCAGTCGA as the sequence, how does the “PBM E-score” value read?
A: Its value is -0.0263.

Q: Which “PBM E-score” value does the source give for CTTGGAGA here?
A: Its value is -0.0088.

Q: CGGAGCCA was tested. Which “PBM E-score” value did it give?
A: Its value is 0.402.

Q: GACTCCGA was tested. Which “PBM E-score” value did it give?
A: Its value is 0.467.

Q: Which “PBM E-score” value does the source give for CACTCCCG here?
A: The value was 0.193.

Q: For ACGGACTA, which “PBM E-score” value is on record?
A: The value was 0.315.

Q: ACGCCGGC was tested. Which “PBM E-score” value did it give?
A: Its value is 0.421.

Q: Which “PBM E-score” value does the source give for CCGGGTTC here?
A: The value was 0.337.

Q: How did the “PBM E-score” value turn out when ACCTCCTC was run?
A: The value was -0.0564.

Q: How did the “PBM E-score” value turn out when CCCGGAGC was run?
A: Its value is 0.452.

Q: With TTCCGAAA as the sequence, how does the “PBM E-score” value read?
A: Its value is 0.43.

Q: Which “PBM E-score” value does the source give for AAAGCTAT here?
A: Its value is -0.0422.

Q: How did the “PBM E-score” value turn out when AATCGAGA was run?
A: The value was -0.115.

Q: For CGGAAAAC, which “PBM E-score” value is on record?
A: The value was 0.373.

Q: With CCGTTCCG as the sequence, how does the “PBM E-score” value read?
A: Its value is 0.402.

Q: With AGTCCGAG as the sequence, how does the “PBM E-score” value read?
A: Its value is 0.43.

Q: Which “PBM E-score” value does the source give for AACTTATA here?
A: The value was 0.0873.

Q: With GTAAACAA as the sequence, how does the “PBM E-score” value read?
A: The value was -0.0542.

Q: With ATTCCGCG as the sequence, how does the “PBM E-score” value read?
A: The value was 0.439.

Q: With ATCCAAGG as the sequence, how does the “PBM E-score” value read?
A: Its value is 0.0179.

Q: For CATCTCCG, which “PBM E-score” value is on record?
A: The value was 0.463.

Q: Which “PBM E-score” value does the source give for CCGATCGA here?
A: Its value is 0.226.

Q: Which “PBM E-score” value does the source give for CTGCTTTA here?
A: The value was 0.0716.

Q: Which “PBM E-score” value does the source give for ATGCTGCA here?
A: The value was -0.178.

Q: For CAGTCTCA, which “PBM E-score” value is on record?
A: The value was -0.126.

Q: Which “PBM E-score” value does the source give for CGTCTCTC here?
A: The value was -0.00934.

Q: With GTGGTATA as the sequence, how does the “PBM E-score” value read?
A: The value was -0.188.

Q: CCGCCGGA was tested. Which “PBM E-score” value did it give?
A: The value was 0.462.

Q: With ACCGGGCA as the sequence, how does the “PBM E-score” value read?
A: Its value is 0.279.

Q: How did the “PBM E-score” value turn out when AGGGCTAA was run?
A: The value was -0.0787.

Q: Which “PBM E-score” value does the source give for AGGTGCAC here?
A: Its value is 0.0215.

Q: Which “PBM E-score” value does the source give for AGGAGGTC here?
A: Its value is -0.0814.

Q: With CATTTGAG as the sequence, how does the “PBM E-score” value read?
A: Its value is -0.0532.

Q: How did the “PBM E-score” value turn out when ACCCCGAT was run?
A: Its value is 0.426.

Q: With CACGGAGC as the sequence, how does the “PBM E-score” value read?
A: The value was 0.403.

Q: CAGGAGAG was tested. Which “PBM E-score” value did it give?
A: Its value is -0.205.

Q: With ATTCGGCG as the sequence, how does the “PBM E-score” value read?
A: Its value is 0.286.

Q: For ATAATGCA, which “PBM E-score” value is on record?
A: The value was -0.276.

Q: GGGATTAA was tested. Which “PBM E-score” value did it give?
A: The value was 0.223.

Q: With ACTCCAGG as the sequence, how does the “PBM E-score” value read?
A: Its value is 0.00347.
